The record followed here is PubChem BioAssay AID720519 (National Center for Advancing Translational Sciences (NCATS), 2013).

Records with an inconclusive call do not appear. Entries that show only a call come without a potency. Activity calls are given as the source filed them. Calls come from the whole dose curve; as a rule, active = well fitted activation curve with a large enough effect; inconclusive = small, poorly fitted or top-dose-only effect; inactive = flat fitted curve, though single readings scatter.

A short description of the assay: qHTS for Inhibitors of Cell Surface uPA Generation: Confirmatory Assay for Cherry-picked Compounds. As to conditions: cell surface uPA activity generation, qHTS confirmation; series mostly up to 115 µM. In a few lines: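 RAW 264.7 cells at 4000/well, incubated overnight, then treated with compounds. After 24 h at 37 C, viability was read by ATPlite luminescence. An increase in signal indicates blocked uPA-dependent LF entry.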
Consider `CCC(NC(=S)NCc1ccc(F)cc1)c1ccccc1` (configuration not stated), for which the Potency result is “inactive”.
With `Cc1oc(-c2ccccc2F)nc1CS(=O)CC(=O)NCc1ccc(F)cc1` (configuration not stated), the Potency result was “inactive”.
Take `COc1ccc(Cc2nnc(Nc3ccc(C)cc3)o2)cc1OC`: the Potency entry is “inactive”.
With `COc1cccc(CNC(=O)C2CCCN(S(=O)(=O)c3ccc4c(c3)C(C)(C)C(=O)N4C)C2)c1` (configuration not stated) the entry was “inactive”.
Consider `COc1cc(OC)cc(C(=O)NC(C(=O)Nc2ccc3c(c2)CCC3)C(C)C)c1` (configuration not stated), for which the Potency entry is “inactive”.
As for `O=S(=O)(NCCc1ccccc1F)c1cccc(S(=O)(=O)N2CCOCC2)c1`, the entry is “inactive”.
With `Cc1ccc(-n2nc3c(c2NC(=O)c2ccc4c(c2)OCO4)CS(=O)C3)c(C)c1` (configuration not stated) the entry was “inactive”.
As for `Cc1cc(C)cc(S(=O)(=O)c2cn(C)c3cc(N4CCN(C)CC4)c(F)cc3c2=O)c1`, the Potency result is “inactive”.
With `COc1ccc(C2NC(=O)CCC2[N+](=O)[O-])c(OC)c1OC` (configuration not stated), the Potency entry is “inactive”.
As for `C[C@H]([C@H](O)c1ccccc1)N(C)C(=O)CN`, the entry is “inactive”; as for `C#CCOCCOCCOCCNc1nc(N2CCOCC2)nc(N2CCN(C(=O)[C@H](CCC(=O)O)n3cc([C@@H](N)CCCCN)nn3)CC2)n1`, “inactive”; as for `Cc1ccc(Cl)c(N/C=C/C(=O)c2ccccc2)c1`, “inactive”.
Consider `Cc1ccccc1NC1c2ccccc2C(=O)N1Cc1ccco1` (configuration not stated), for which the Potency entry was “inactive”.
With `COc1ccc2nc(C)cc(Nc3ccccc3O)c2c1` the entry was “inactive”; with `Cc1cccc(C)c1NC(=O)c1c(O)c2ccccc2[nH]c1=O`, “inactive”.
Take `CCCOc1ccc(CC2CCC(=O)NC2=O)cc1` (configuration not stated): the Potency entry is “inactive”.
With `C[C@H](CO)N1C[C@H](C)[C@@H](CN(C)C(=O)Nc2ccccc2)Oc2ccc(NC(=O)Cn3cnnn3)cc2C1=O` the entry was “inactive”.
